The list is not random: actives were taken first. Their share in the collection is about 6.3%.
RORg inh = inhibitors of mouse ROR gamma transcriptional activity; P51450; Potency, µM (highest dose often 53.6 µM), for inactives: at the highest dose activity change, negative = inhibition, usual class: inhibitors; Drosophila S2 Gal4-RORgamma UAS-luciferase reporter, 20 h; actives 5.4% (n = 310,000); note: % is set by controls: 0 for no effect and ±100 for the full control effect; nearly all actives have a fitted effect of over 60% in size
Target sequence (P51450 whole entry, looked up, the tested form may be a part): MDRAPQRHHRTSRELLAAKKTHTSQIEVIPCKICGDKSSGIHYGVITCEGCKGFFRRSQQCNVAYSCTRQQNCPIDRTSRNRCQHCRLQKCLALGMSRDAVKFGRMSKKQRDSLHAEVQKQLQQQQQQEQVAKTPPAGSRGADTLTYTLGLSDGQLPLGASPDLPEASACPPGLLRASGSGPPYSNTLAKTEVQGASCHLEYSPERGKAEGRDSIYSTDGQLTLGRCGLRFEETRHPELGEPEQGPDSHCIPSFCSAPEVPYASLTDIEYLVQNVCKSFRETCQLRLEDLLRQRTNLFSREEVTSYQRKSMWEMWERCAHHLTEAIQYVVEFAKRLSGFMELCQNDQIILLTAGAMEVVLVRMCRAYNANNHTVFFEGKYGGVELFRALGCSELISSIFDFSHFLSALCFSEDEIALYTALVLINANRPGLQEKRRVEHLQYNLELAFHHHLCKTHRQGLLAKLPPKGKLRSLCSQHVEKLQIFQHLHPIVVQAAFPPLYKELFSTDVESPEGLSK
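Drosophila Schneider cells stably carrying a metallothionein-driven Gal4 DBD–ROR gamma fusion and a UAS-Photinus luciferase reporter were exposed to compound for 1 hr, then induced with copper sulfate (700 uM final) for 20 hr at ambient temperature before luminescence reading.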
Gal4-VP16 FLuc = Gal4-VP16 reporter inhibition counter-screen; Drosophila S2 Gal4-VP16 UAS-luciferase, luminescence, 20 h; Potency, µM (titrated, usually from 53.6 µM), for inactives: at the top dose activity, negative = inhibition, hits mostly inhibitors; actives 3.5% (n = 310,000);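 note: Gal4-VP16 expression switched on by copper sulfate through the metallothionein promoter; % is set by controls: 0 for no effect and ±100 for the full control effect; nearly all actives have a fitted effect of over 50% in size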
ATXN2 expr inh = ATXN2 expression inhibition; HEK-293 ATXN2-luciferase reporter, luminescence, 24 h; Potency, µM (top dose mostly 57 µM), for inactives: at the highest dose activity change, negative = inhibition, most hits filed as inhibitors; actives 0.72% (n = 360,000); AID 1745845; note: % is set by controls: 0 for no effect and ±100 for the full control effect; nearly all actives have a fitted effect of over 55% in size
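qHTS (up to 57 uM final) was run with 24 h compound exposure of reporter cells at 37 °C. Each well was multiplexed: SteadyGlo luminescence measured ATXN2-luciferase expression after a fluorogenic Gly-Phe-AFC viability readout (25 uM final).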
S2 tox = viability counter-screen for ATXN expression inhibitors. S2 cells (HEK-293 line with an ATXN2-luciferase reporter) viability, CellTiter-Fluor protease fluorescence, 24 h. Potency, µM (series often up to 56.7 µM), usual class: cytotoxic. actives 0.49% (n = 400,000); note: nearly all actives have a fitted effect of over 40% in size
HepG2 viability = kills HepG2 cells in TGF-b inhibitor counter-screen; AID 588856; HepG2 CAGA-GFP viability, ATP luminescence, 18 h; actives 0.76% (n = 410,000); Potency, µM (series often up to 46.1 µM), without a hit: top-dose activity change, negative = cytotoxicity, hits mostly cytotoxic
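CellTiter-Glo luminescence gave cytotoxicity after 18 hours at 37 degrees C. The cells were HepG2 CAGA-GFP in 1% FBS DMEM, stimulated with 500 pg/mL TGF-beta after compound addition. %Activity was normalised to no-cell wells (complete cell-killing) and DMSO (no toxicity), and curves were fitted and classified.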
TGFb inhibitor = inhibitors of TGF-b signaling. HepG2 CAGA-GFP TGF-b/SMAD3 reporter, GFP fluorescence, 18 h; TGF-beta stimulated, 500 pg/mL final. Potency, µM (series often up to 46.1 µM), inactives show at the highest dose activity, negative = inhibition, actives largely listed as inhibitors. actives 1.2% (n = 410,000); note: % is set by controls: 0 for no effect and ±100 for the full control effect; nearly all actives have a fitted effect of over 65% in size
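First, reporter cells (HEPG2 CAGA-GFP) rested 2 h at 37 degrees C. Next, compounds were pinned in and TGF-beta added to 500 pg/mL final. After 18 h, GFP was imaged per cell and summed per well.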
* hit, by the source's call; i = inactive; u = inconclusive; x = no result given; [ ] = another dose, or the depositor's remark. Calls come from the whole dose curve; as a rule, active = well fitted curve in the direction sought with a large enough effect; inconclusive = small, poorly fitted or top-dose-only effect, or another doubt; inactive = no such curve, though single readings can be large; an effect the other way counts as inactive or inconclusive. Potency is the fitted concentration of half-maximal effect.

SMILES | RORg inh | Gal4-VP16 FLuc | ATXN2 expr inh | S2 tox | HepG2 viability | TGFb inhibitor
C=C(C)CNC(=S)N/N=C/c1ccco1 | 0.56µM* | 3.2µM* | 2% | i | -9% | -10%
Cc1ccccc1C1(CC(=O)N2CC3CC4CC(C3)CC2C4)CC(=O)N(Cc2cccnc2)C1=O (stereo not drawn) | x | x | x | i | x | x
CCOC(=O)c1sc(NC(=S)NC(=O)C23CC4CC(CC(C4)C2)C3)cc1C | 6.3µM* | 10µM* | 10% | i | 2% | 3%
CCOC(=O)C1CCCN(CCC(=O)Nc2ccc(OC)cc2OC)C1 (stereo not drawn) | x | x | 3% | i | -1% | 0%
Cc1cccc(NC(=O)CCn2cnnn2)c1C | x | x | 4% | i | -4% | -1%
CCCCOC(=O)c1ccc(NC(=O)c2cc3c(=O)n4cccc(C)c4nc3s2)cc1 | x | x | 0% | i | 17% | 27%
Cc1ccc(C)c(CN2C(=O)c3ccccc3S(=O)c3ccc(C(=O)NCCc4ccc(Cl)cc4)cc32)c1 (stereo not drawn) | x | x | -3% | i | -10% | u
COc1cc(NS(=O)(=O)c2ccc(C)cc2)c2ncccc2c1 | 1µM* | 0.79µM* | 4.5µM* | u | -26% | u
CC(=O)c1ccc(-n2cc(-c3ccc(C(C)(C)C)cc3)[n+]3c2SCCC3)cc1 | -22% | 11µM* | -25% | i | -8% | 0%
COc1ccc(-c2nnc(NC(=O)c3ccc(S(=O)(=O)N4COCC4(C)C)cc3)o2)cc1 | 0.22µM* | 0.4µM* | u | i | -1% | -2%
Cn1nc(C(C)(C)C)cc1NC(=O)Nc1ccc(F)cc1F | 0% | -2% | 2% | i | -1% | -1%
COc1ccc(/C=N/Nc2nc(-c3cccnc3)nc3ccccc23)cc1OC | -11% | -9% | -27% | i | -12% | -7%
Cc1ccccc1OC(C)C(=O)NCCNC(=O)C(C)Oc1ccccc1C (stereo not drawn) | x | x | x | x | -19% | -8%
CCN(CC)C(=O)Cn1c(SCC(=O)Nc2ccc(F)cc2)nc2ccccc21 | x | x | -6% | i | 0% | 8%
Oc1ccc(N=Nc2ccc3ccccc3c2)cc1 | 6.3µM* | u | 72% | i | -31% | u
CC1(C)COCN1S(=O)(=O)c1ccc(C(=O)Nc2nnc(-c3ccc(Cl)s3)o2)cc1 | 0.11µM* | 0.13µM* | 7.9µM* | u | -5% | -9%
CCc1nnc(NC(=O)c2nc(S(=O)(=O)Cc3ccc(C)cc3)ncc2Cl)s1 | 16µM* | 11µM* | u | x | -183% | u
COc1cccc(-c2n[nH]c(=S)n2Cc2ccco2)c1 | 16µM* | u | 8% | i | -4% | -6%
Cc1ccc2c(/C=C/c3ccc(N(C)C)cc3)ccnc2c1C | x | x | x | x | -48% | u
Cc1cnc(C)c(-c2cccc3c2OC(CNC(=O)/C=C/c2ccc(F)c(F)c2)C3)n1 (stereo not drawn) | x | x | x | i | x | x
Cc1ccc2cccc(NC(=O)C(C)Oc3ccc(Cl)cc3Cl)c2n1 (stereo not drawn) | x | x | -30% | i | 18% | -1%
CC12CC3(C)CC(C)(C1)CC(C(=O)NC(=S)N1CCOCC1)(C2)C3 | 0.89µM* | u | 3% | i | -4% | -1%
NC(=S)Nc1nc2ccccc2[nH]c1=O | u | -24% | x | x | x | x
COc1ccccc1N(/N=C1\Sc2ccccc2C1=O)C(C)=O | 8.9µM* | u | x | i | -48% | u
Cc1cc(C(=O)N/N=C/c2cccn2C)n[nH]1 | 15% | 0% | 15% | i | -10% | -7%
SMILES | RORg inh | Gal4-VP16 FLuc | ATXN2 expr inh | S2 tox | HepG2 viability | TGFb inhibitor
O=C1CCCc2[nH]c(=O)c(-c3nc(-c4cccc([N+](=O)[O-])c4)cs3)cc21 | x | x | -3% | i | -12% | 7%
O=C(C=Cc1cccc(O)c1)c1ccccc1O | x | x | u | u | -152% | u
N#Cc1cccc(NC(=O)c2cc(C3CCCCN3C(=O)CCCc3ccccc3)on2)c1 (stereo not drawn) | x | x | -24% | u | -17% | 1%
Cc1nnsc1C(=O)N/N=C/c1ccc2ccccc2c1O | 4.5µM* | 2.8µM* | u | u | 2% | 2%
CCOC(=O)N1CCN(C(=O)c2ccc3c(=O)n(Cc4ccc(Cl)cc4)c(=S)[nH]c3c2)CC1 | 5.6µM* | u | -16% | i | -31% | u
COc1ccccc1Cn1c(CNS(=O)(=O)c2ccc3c(c2)CCCC3)nc2cccnc21 | x | x | x | x | -20% | u
CC(C)Nc1nc(Oc2cccc(Cl)c2Cl)cc(C(F)(F)F)n1 | u | u | -24% | i | -56% | u
Brc1csc(C=Nc2ccc3c(c2)OCCOCCOCCOCCO3)c1 | -14% | -7% | -12% | u | 6% | -1%
Cc1ccc(-n2c(=O)c3cccnc3n2CC(=O)NCc2ccc(Cl)cc2)cc1 | x | x | 7% | i | -34% | u
C/C(=N\NC(=O)c1ccccc1)c1ccc(C)c([N+](=O)[O-])c1 | 6% | u | 51% | i | -4% | -2%
Cc1c(Cl)c(-c2n[nH]c(=S)n2-c2ccccc2)nn1C | -45% | u | 5% | i | -10% | 33%
Cc1ccc(NC(=O)c2nnn(-c3ccc4c(c3)OCCO4)c2N)cc1 | -23% | 3% | 24% | u | -22% | u
CC(NC(=S)NC1CCC(C(C)(C)C)CC1)c1ccccc1 (stereo not drawn) | 1.6µM* | 2.8µM* | u | i | -20% | u
Cc1ccc(NC(=O)CN2C(=O)c3ccccc3C2=O)c(C)c1 | 8% | -3% | 12% | i | 1% | 6%
O=C(Nc1ccccc1C(=O)O)c1ccccc1 | 16% | 3% | 4% | i | 1% | 2%
CCN(C(=O)CSc1nc2ccccc2n1Cc1cc(C)ccc1C)c1ccccc1 | x | x | -7% | i | -2% | u
S=C(NCc1ccco1)Nc1cc(Cl)c(Cl)cc1Cl | u | u | -4% | i | -37% | u
CC(C)CCC(CCNCc1ccccn1)c1ccc2c(c1)OCO2 (stereo not drawn) | -40% | -11% | x | u | 16µM* | u
Cc1cc([N+](=O)[O-])ccc1NCc1ccc2ccccc2c1 | 43% | -2% | 5% | i | -7% | 20µM*
CCCCCCCC[N+](CCCCCCCC)(CCCCCCCC)CCCCCCCC | 4.5µM* | 2µM* | x | x | x | x
O=C(NC1CCNCC1)c1[nH]ncc1NC(=O)c1c(Cl)cccc1Cl | x | x | 0.39µM* | x | x | x
COc1ccc(-c2noc(CCC(=O)Nc3cccc(C)c3)n2)cc1 | 0.28µM* | u | 4% | i | -32% | 1%

Bioassay records (PubChem BioAssay)
